Laboratory results reported in PubChem BioAssay (NCATS).
Records with an inconclusive call do not appear. The source made the active and inactive calls. Calls follow the shape of the dose curve; as a rule, active = well fitted curve in the direction sought with a large enough effect; inconclusive = small, poorly fitted or top-dose-only effect, or another doubt; inactive = no such curve, though single readings can be large; an effect the other way counts as inactive or inconclusive.

Experiments:
[1] = tested on: CRL-7250; assay: Cytotoxic Profiling of Annotated Libraries Using Quantitative High-Throughput Screening (AID 1296008); conditions: Five cell lines viability, CellTiter-Glo ATP luminescence, 48-72 h; max response: stronger effect = lower value; also: nearly all actives have a fitted effect of over 60% in size
Method in brief: (§1)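 Compounds were pin-transferred onto cells and incubated 48 or 72 hr at 37 degree Celsius, 95% humidity. CellTiter-Glo was added, plates sat 10 min at room temperature, then ATP-coupled luminescence was imaged as the viability read-out.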

[2] = tested on: HEK293; assay: as above; conditions: Five cell lines viability, CellTiter-Glo ATP luminescence, 48-72 h; max response: stronger effect = lower value
Method in brief: as §1

[3] = tested on: HaCat; assay: as above; conditions: Five cell lines viability, CellTiter-Glo ATP luminescence, 48-72 h; max response: stronger effect = lower value
Method in brief: as §1

[4] = tested on: KB-3-1; assay: as above; conditions: Five cell lines viability, CellTiter-Glo ATP luminescence, 48-72 h; max response: stronger effect = lower value
Method in brief: as §1

[5] = tested on: NIH3T3; assay: as above; conditions: Five cell lines viability, CellTiter-Glo ATP luminescence, 48-72 h; max response: stronger effect = lower value
Method in brief: as §1

[6] = tested on: HACAT; assay: qHTS assay to identify novel small-molecules to repurpose for Merkel cell carcinoma treatment (AID 1296009); conditions: MCC and control cell lines, CellTiter-Glo viability, 72 h; at 44.8 µM (top of the series) unless noted; also: nearly all actives have a fitted effect of over 60% in size
Method in brief: (§2)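 qHTS format: cells treated with library compounds in DMSO across 8 (NPC) or 11 (MIPE) concentrations. Readout after 72 hr at 37 degree celsius was CellTiter-Glo luminescence.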

[7] = tested on: MCC-13; assay: as above; conditions: MCC and control cell lines, CellTiter-Glo viability, 72 h; series mostly up to 46 µM
Method in brief: as §2

[8] = tested on: MCC-26; assay: as above; conditions: MCC and control cell lines, CellTiter-Glo viability, 72 h; series mostly up to 46 µM
Method in brief: as §2

[9] = tested on: MKL-2; assay: as above; conditions: MCC and control cell lines, CellTiter-Glo viability, 72 h; series mostly up to 46 µM
Method in brief: as §2

[10] = tested on: NIH3T3; assay: as above; conditions: MCC and control cell lines, CellTiter-Glo viability, 72 h; at 44.8 µM (top of the series) unless noted
Method in brief: as §2

[11] = tested on: UISO; assay: as above; conditions: MCC and control cell lines, CellTiter-Glo viability, 72 h; series mostly up to 46 µM
Method in brief: as §2

[12] = tested on: WaGa; assay: as above; conditions: MCC and control cell lines, CellTiter-Glo viability, 72 h; series mostly up to 46 µM
Method in brief: as §2

[13] = tested on: C33A; assay: Primary qHTS to identify gynecologic anti-cancer compounds using libraries of approved drugs and bioactive compounds (AID 1345084); conditions: Gynecologic cancer cell panel viability, ATPlite luminescence, 48 h; series mostly up to 57.5 µM; also: nearly all actives have a fitted effect of over 55% in size
Method in brief: (§3)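 Cytotoxicity screen measuring ATP content by luciferase luminescence. Each compound is applied at five concentrations for 48 h at 37 C with 5% CO2.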

[14] = tested on: CAOV3; assay: as above; conditions: Gynecologic cancer cell panel viability, ATPlite luminescence, 48 h; series mostly up to 57.5 µM
Method in brief: as §3

[15] = tested on: CASKI; assay: as above; conditions: Gynecologic cancer cell panel viability, ATPlite luminescence, 48 h; series mostly up to 57.5 µM
Method in brief: as §3

[16] = tested on: Es-2; assay: as above; conditions: Gynecologic cancer cell panel viability, ATPlite luminescence, 48 h; series mostly up to 57.5 µM
Method in brief: as §3

[17] = tested on: HeLa; assay: as above; conditions: Gynecologic cancer cell panel viability, ATPlite luminescence, 48 h; series mostly up to 57.5 µM
Method in brief: as §3

[18] = tested on: Hek293T; assay: as above; conditions: Gynecologic cancer cell panel viability, ATPlite luminescence, 48 h, control line for the selectivity index; series mostly up to 57.5 µM
Method in brief: as §3

[19] = tested on: MKL-1; assay: qHTS assay to identify novel small-molecules to repurpose for Merkel cell carcinoma treatment (AID 1296009); conditions: MCC and control cell lines, CellTiter-Glo viability, 72 h; series mostly up to 46 µM; also: nearly all actives have a fitted effect of over 60% in size
Method in brief: as §2

[20] = tested on: HEK293T; assay: as above; conditions: MCC and control cell lines, CellTiter-Glo viability, 72 h; at 44.8 µM (top of the series) unless noted
Method in brief: as §2
% is scaled to controls: 0 for no effect and ±100 for the full control effect.

CC(C)NNC(=O)c1ccncc1
inactive: max response [1] -3.48% | max response [2] -10.4% | outcome [3] | max response [4] -1.28% | outcome [5] | outcome [6] | Potency [7] | Potency [8] | Potency [9] | outcome [10] | Potency [11] | Potency [12] | Potency [13] | Potency [14] | Potency [15] | Potency [16] | Potency [17] | Potency [18]

CC(=O)Nc1nnc(S(N)(=O)=O)s1
inactive: outcome [1] | max response [2] 3.96% | max response [3] 4.4% | max response [4] 1.55% | outcome [5] | Potency [7] | Potency [8] | Potency [19] | Potency [9] | outcome [10] | Potency [11] | Potency [12] | Potency [13] | Potency [14] | Potency [15] | Potency [16] | Potency [17] | Potency [18]

Nc1c2c(nc3ccccc13)CCCC2O (centres undefined)
inactive: max response [1] -0.206% | outcome [2] | outcome [3] | max response [4] -6.2% | max response [5] 4.53% | outcome [6] | outcome [20] | Potency [7] | Potency [8] | Potency [9] | Potency [12] | Potency [13] | Potency [14] | Potency [15] | Potency [16] | Potency [17] | Potency [18]

NC(=O)N1c2ccccc2C=Cc2ccccc21
inactive: outcome [1] | max response [2] 2.7% | max response [3] -8.83% | max response [4] -5.38% | max response [5] 2.27% | Potency [7] | Potency [8] | Potency [19] | Potency [9] | Potency [11] | Potency [12] | Potency [13] | Potency [14] | Potency [15] | Potency [16] | Potency [17] | Potency [18]

Cc1ccc(=O)n(-c2ccccc2)c1
inactive: max response [1] -4.72% | max response [2] 4.05% | max response [3] 3.39% | max response [4] 4.11% | max response [5] -3.29% | Potency [7] | Potency [8] | Potency [19] | Potency [9] | Potency [11] | Potency [12] | Potency [13] | Potency [14] | Potency [15] | Potency [16] | Potency [17] | Potency [18]

Cc1ccc(Cl)c(Nc2ccccc2C(=O)O)c1Cl
inactive: max response [1] 2.33% | outcome [2] | max response [3] -3.9% | max response [4] -10.1% | max response [5] 3.05% | outcome [20] | Potency [7] | Potency [8] | Potency [19] | Potency [9] | Potency [11] | Potency [12] | Potency [13] | Potency [14] | Potency [15] | Potency [16] | Potency [17] | Potency [18]

C[C@H](CS)C(=O)N1CCC[C@H]1C(=O)O
inactive: max response [1] 1.04% | max response [2] -1.78% | max response [3] 2.06% | max response [4] 0.626% | max response [5] -6.68% | Potency [7] | Potency [8] | Potency [19] | Potency [9] | Potency [11] | Potency [12] | Potency [13] | Potency [14] | Potency [15] | Potency [16] | Potency [17] | Potency [18]

CCN(Cc1ccncc1)C(=O)C(CO)c1ccccc1 (centres undefined)
inactive: max response [1] -20.8% | max response [2] -10.1% | outcome [3] | max response [4] 6.96% | max response [5] -10.9% | outcome [6] | Potency [7] | Potency [8] | Potency [9] | Potency [11] | Potency [12] | Potency [13] | Potency [14] | Potency [15] | Potency [16] | Potency [17] | Potency [18]

C[C@]12C=CC(=O)C=C1CC[C@H]1[C@@H]3C[C@@H](O)[C@](O)(C(=O)CO)[C@@]3(C)C[C@H](O)[C@@]12F
inactive: max response [1] 3.67% | outcome [2] | max response [3] -5.14% | max response [4] 41.4% | outcome [5] | outcome [20] | Potency [7] | Potency [8] | Potency [9] | outcome [10] | Potency [11] | Potency [12] | Potency [13] | Potency [14] | Potency [15] | Potency [16] | Potency [17] | Potency [18]

Cc1nc2c([nH]1)c(=O)n(C)c(=O)n2Cc1ccco1
inactive: max response [1] 0.6% | max response [2] 4.2% | outcome [3] | max response [4] 16.5% | max response [5] -4.53% | outcome [6] | Potency [7] | Potency [8] | Potency [19] | Potency [9] | Potency [11] | Potency [12] | Potency [13] | Potency [14] | Potency [15] | Potency [16] | Potency [17] | Potency [18]

CO[C@@]1(NC(=O)CSCC#N)C(=O)N2C(C(=O)O)=C(CSc3nnnn3C)CS[C@@H]21
inactive: max response [1] 2.03% | max response [2] -2.42% | outcome [3] | max response [4] 1.86% | max response [5] -0.696% | outcome [6] | Potency [7] | Potency [8] | Potency [11] | Potency [13] | Potency [14] | Potency [15] | Potency [16] | Potency [17] | Potency [18]

COc1cc(Cc2cnc(N)nc2N)cc(OC)c1OC
inactive: outcome [1] | outcome [2] | outcome [3] | max response [4] 8.08% | max response [5] -0.336% | outcome [6] | outcome [20] | Potency [7] | Potency [8] | Potency [19] | Potency [9] | Potency [11] | Potency [12] | Potency [13] | Potency [14] | Potency [15] | Potency [16] | Potency [17] | Potency [18]
